Test results reported in PubChem BioAssay.
Inconclusive results are not listed. Calls of active or inactive are those of the source.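 The calls were made as follows, unless noted: active = cell viability at or below a set limit in both duplicate runs, the limit being the all-compound median minus 4 SD (cut at about 23% in these data, passing the limit was not always enough); inconclusive = no clear call, values can overlap the other calls; inactive = the rest.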

How the values were obtained:
[1] = Her2 expression decrease, cell viability multiplex – SKBR3 breast tumor cells, AlphaScreen, ATP viability, primary screen (AID 461;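 active = Her2 level under about 52% in both replicate screens, with viability over 70% of control, limit read from the data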;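 as to Her2 level: lower value means less Her2 protein in the cells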;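 as to viability: percent of carrier control wells set as 100% viability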); conditions: SKBR3 Her2 protein level, 18-24 h, measured here: SKBR3 viability, ATP luminescence, at 10 µM
[2] = target: Receptor tyrosine-protein kinase erbB-2 (Homo sapiens) (UniProt P04626); test: as above; conditions: 18-24 h, at 10 µM, stronger effect = lower value
[3] = reduced viability of SK-BR-3 breast cancer cells – cell-based, 24 h, human, pilot screen (AID 572;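 active = viability at or below 10% of carrier control in both of two separate runs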;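 also: compound exposure lasted between 18 and 24 h rather than exactly 24 h; 100% = carrier-treated control wells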); conditions: SK-BR-3 viability, CellTiter-Glo luminescence, at 10 µM, stronger effect = lower value
[4] = HUVEC growth inhibition – cell-based, human, primary screen (AID 575;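 active = viability at or below 30% in both replicate assays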;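 also: 100% = median of untreated cell wells with 0.1% DMSO on each plate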); conditions: HUVEC proliferation, CellTiter-Glo luminescence, 72 h; at 10 µM; stronger effect = lower value
[5] = H69AR cell proliferation blockers – human, duplicate replicates, primary screen (AID 580;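 active = viability at or under a set limit in both replicates, limit being median viability minus 3 SD, cut at about 48% in these data, passing the limit was not always enough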;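 also: 100% = mean luminescence of untreated wells and 0% = no signal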); conditions: H69AR lung tumor cells viability, ATP luminescence, 72 h; at 10 µM; stronger effect = lower value
[6] = MRP1 drug-resistance reversers in H69AR cells – cell-based, doxorubicin co-treatment, pilot screen (AID 601;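 active = viability loss from added drug above about 55%, and viability with drug at most 40%, in both replicates, limit read from the data, passing the limit was not always enough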); conditions: CellTiter-Glo, 72 h, at 10 µM; for differential viability (reversal): stronger effect = higher value
[7] = yeast transport mutant growth inhibition pilot in 384-well plates, post-Golgi transport modulator project (AID 636; in the data active = inhibition above about 31%); conditions: absorbance 615 nm, about 18 h, stronger effect = higher value
[8] = growth suppression of yeast trafficking mutant, preliminary HTS, modulators of trafficking downstream of Golgi apparatus project, 1536-format plate, OD 615 nm (AID 637; in the data active = inhibition above about 30%); conditions: yeast transport mutant growth, absorbance 615 nm, 18 h; stronger effect = higher value
[9] = S. cerevisiae growth inhibition in permissive medium (OD615), pilot counter-assay for S. cerevisiae lifespan shortening project, permissive growth control (AID 705;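 active = growth inhibition above 25% in both replicates, a cutoff set 3 SD above the mean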); conditions: OD615, 24 h, at 10 µM, stronger effect = higher value
[10] = S. cerevisiae growth inhibition in restrictive medium, OD615, pilot screen, restrictive growth control, yeast lifespan reduction project (AID 706;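 active = growth inhibition above a set limit, 3 SD over mean compound inhibition, in both replicates, cut at about 43% in these data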;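 also: modified DeaD lifespan yeast strain shifted to restrictive glucose medium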); conditions: OD615, 48 h, at 10 µM, stronger effect = higher value
[11] = doxorubicin toxicity protection in MRP-1 cells – H69AR cells, CellTiter-Glo, duplicate, MRP-1 activator project, pilot screen (AID 807;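 active = viability increase at or above a cutoff of the median across tested compounds plus 3 SD, cut at about 8.5% in these data, passing the limit was not always enough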;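 also: compound pretreatment 18-22 h then 72 h combined with doxorubicin; 0% = doxorubicin alone and 100% = vehicle without doxorubicin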); conditions: H69AR viability with doxorubicin, CellTiter-Glo luminescence; at 10 µM; stronger effect = higher value
[12] = viability of HCT116 without oncogenic beta-catenin – human colon tumor cells, pilot screen (AID 823); conditions: HCT116 beta-catenin knockout viability, CellTiter-Glo, 60 h; at 10 µM; stronger effect = lower value;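 also: 0% = wells killed by 20 µM Hyamine and 100% = untreated DMSO cell wells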
[13] = viability of PTEN-null HCT116 cells – cell-based, HCT116 clonal line, CellTiter-Glo, pilot screen (AID 824;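 active = viability at or below 27.92% in each of two runs, the all-compound median minus 4 SD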;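 also: 0% = 20 µM Hyamine control and 100% = vehicle cell control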); conditions: HCT116 PTEN-deleted viability, 60 h, at 10 µM, stronger effect = lower value
[14] = RAM pathway blockade in budding yeast – dse1pr::URA3 reporter, 5-FOA selection, pilot screen (AID 869;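 active = inhibition over a set limit, the all-compound mean plus 3 SD, in both replicate runs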;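 also: 0% = DMSO wells with no growth and 100% = 10 µM 1-NA-PP1 with full growth; RAM network block rescues cells from 5-FOA so hits raise OD615 growth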); conditions: S. cerevisiae dse1pr::URA3 5-FOA growth, OD615, 2 d; at 10 µM; stronger effect = higher value; strain carries analog-sensitive mutant Cbk1 kinase
[15] = RAM signaling pathway blockade in yeast – S. cerevisiae, Pdr1DBD-CYC8 efflux-inhibited sensitized strain, primary screen (AID 1298;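 active = RAM network inhibition above 8.4% in each of two replicates, 3 SD over the compound average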;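 also: 0% = DMSO untreated cells without growth and 100% = 10 µM 1-NA-PP1 full growth; higher means more yeast growth rescued from 5-FOA killing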); conditions: S. cerevisiae cbk1-as DSE1-URA3 strain, 5-FOA growth OD615, 2 d; at 50 µM; stronger effect = higher value
[16] = H69AR cells + 2 uM doxorubicin, measured here: viability with 2 uM doxorubicin, stronger effect = lower value
[17] = H69AR cells, compound alone cytotoxicity

Sequence of Receptor tyrosine-protein kinase erbB-2 (Homo sapiens) (P04626 whole entry, looked up): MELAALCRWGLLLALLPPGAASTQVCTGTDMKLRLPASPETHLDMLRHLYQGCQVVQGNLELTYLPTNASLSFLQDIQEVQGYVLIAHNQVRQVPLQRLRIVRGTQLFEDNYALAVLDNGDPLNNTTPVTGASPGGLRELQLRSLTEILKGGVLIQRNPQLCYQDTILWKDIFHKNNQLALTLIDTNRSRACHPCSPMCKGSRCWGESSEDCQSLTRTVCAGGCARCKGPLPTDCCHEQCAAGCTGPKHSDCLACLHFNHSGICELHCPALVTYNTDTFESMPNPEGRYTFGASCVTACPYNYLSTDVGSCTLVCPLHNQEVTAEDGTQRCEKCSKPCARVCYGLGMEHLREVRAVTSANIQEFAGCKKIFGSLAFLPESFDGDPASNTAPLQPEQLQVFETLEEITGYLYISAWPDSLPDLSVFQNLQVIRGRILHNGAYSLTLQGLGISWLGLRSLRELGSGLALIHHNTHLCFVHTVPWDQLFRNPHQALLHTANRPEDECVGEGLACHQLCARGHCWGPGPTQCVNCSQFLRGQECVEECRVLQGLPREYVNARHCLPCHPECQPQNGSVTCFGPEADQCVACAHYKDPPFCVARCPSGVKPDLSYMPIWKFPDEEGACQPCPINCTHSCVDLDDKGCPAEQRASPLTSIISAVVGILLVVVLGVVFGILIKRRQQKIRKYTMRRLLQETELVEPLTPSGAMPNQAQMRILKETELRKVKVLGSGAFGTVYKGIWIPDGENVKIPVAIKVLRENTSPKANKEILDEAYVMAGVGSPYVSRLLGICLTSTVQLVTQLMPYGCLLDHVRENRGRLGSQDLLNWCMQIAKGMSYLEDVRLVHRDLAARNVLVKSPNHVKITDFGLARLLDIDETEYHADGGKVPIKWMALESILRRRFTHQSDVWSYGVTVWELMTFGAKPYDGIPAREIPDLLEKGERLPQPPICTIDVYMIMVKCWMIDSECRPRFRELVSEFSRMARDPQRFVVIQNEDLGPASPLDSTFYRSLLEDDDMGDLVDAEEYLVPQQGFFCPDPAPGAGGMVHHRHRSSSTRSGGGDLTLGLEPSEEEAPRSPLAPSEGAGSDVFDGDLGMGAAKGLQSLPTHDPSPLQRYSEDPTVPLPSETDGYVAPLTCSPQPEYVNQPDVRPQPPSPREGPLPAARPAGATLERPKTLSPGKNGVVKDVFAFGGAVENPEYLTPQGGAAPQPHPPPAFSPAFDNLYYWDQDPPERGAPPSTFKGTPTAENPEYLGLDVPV

| Compound | viability [1] | Her2 level [2] | viability [3] | viability [4] | viability [5] | differential viability (reversal) ([6]; H69AR cells + 2 uM doxorubicin) | viability [6, 16] | viability [6, 17] | inhibition [7] | inhibition [8] | growth inhibition [9] | growth inhibition [10] | viability increase [11] | viability [12] | viability [13] | inhibition [14] | RAM network inhibition [15] |
| --- | --- | --- | --- | --- | --- | --- | --- | --- | --- | --- | --- | --- | --- | --- | --- | --- | --- |
| CCOc1cc(C2NC(=O)NC(O)(C(F)(F)F)C2C(=O)c2ccccc2)ccc1OC (stereo not drawn) | 108% | 110% (inactive) | 108% (inactive) | 104% (inactive) | 102% (inactive) | 5.23% (inactive) | 96.6% | 102% | -4.46% (inactive) | -8.2% (inactive) | -0.49% (inactive) | 19.4% (inactive) | -0.8% (inactive) | 109% (inactive) | 97.8% (inactive) | 0.24% (inactive) | 0.2% (inactive) |
| COc1ccc(S(=O)(=O)N2CCC(C(=O)Nc3c(F)cccc3F)CC2)cc1 | 88.5% | 111% (inactive) | 88.5% (inactive) | 96.5% (inactive) | 97.6% (inactive) | 0.885% (inactive) | 96.8% | 97.6% | 0.93% (inactive) | -4.17% (inactive) | -11.9% (inactive) | -14.8% (inactive) | -2.23% (inactive) | 99.6% (inactive) | 101% (inactive) | 3.77% (inactive) | 3.07% (inactive) |
| O=C(Cn1cc2c(n1)CCCCC2)N1CCc2ccccc21 | 85.5% | 95.5% (inactive) | 85.5% (inactive) | 67.6% (inactive) | 87.8% (inactive) | -3.99% (inactive) | 91.8% | 87.8% | -1.33% (inactive) | -7.87% (inactive) | -4.03% (inactive) | -4.38% (inactive) | -2.66% (inactive) | 66.4% (inactive) | 81% (inactive) | 2.15% (inactive) | 1.83% (inactive) |
| Cn1c(=O)oc2cc(S(=O)(=O)NC3CCN(Cc4ccccc4)CC3)ccc21 | 103% | 96% (inactive) | 103% (inactive) | 90.9% (inactive) | 108% (inactive) | 14.4% (inactive) | 93.2% | 108% | -0.51% (inactive) | -1.17% (inactive) | -5.47% (inactive) | -3.98% (inactive) | -1.57% (inactive) | 92% (inactive) | 94.7% (inactive) | 1.28% (inactive) | 3.24% (inactive) |
| CCOCCn1c(CN2CCN(CC)CC2)nc2c1c(=O)n(C)c(=O)n2C | 121% | 109% (inactive) | 121% (inactive) | 94.2% (inactive) | 91.8% (inactive) | 4.7% (inactive) | 87.1% | 91.8% | -1.6% (inactive) | -4.33% (inactive) | 5.99% (inactive) | 1.91% (inactive) | -1.7% (inactive) | 103% (inactive) | 97.6% (inactive) | 1.31% (inactive) | -1.34% (inactive) |
| O=C(Nc1cccc(Cl)c1)N1CCN(Cc2ccccc2)CC1 | 98.5% | 99% (inactive) | 98.5% (inactive) | 103% (inactive) | 84.2% (inactive) | 5.49% (inactive) | 78.7% | 84.2% | -6% (inactive) | -0.49% (inactive) | -4.47% (inactive) | -8.27% (inactive) | -1.11% (inactive) | 92.1% (inactive) | 86.4% (inactive) | 1.24% (inactive) | 3.81% (inactive) |
| Cc1nnc(SCC(=O)Nc2c(Cl)cccc2Cl)[nH]c1=O | 104% | 101% (inactive) | 104% (inactive) | 99.1% (inactive) | 93.9% (inactive) | 0.52% (inactive) | 93.3% | 93.9% | -3.73% (inactive) | -2.17% (inactive) | -7.89% (inactive) | 7.47% (inactive) | 0.15% (inactive) | 98.7% (inactive) | 104% (inactive) | 1.54% (inactive) | 4.64% (inactive) |
| c1ccc2c(c1)nc(NC1CCCCC1)c1nncn12 | 98.5% | 109% (inactive) | 98.5% (inactive) | 86.6% (inactive) | 90.8% (inactive) | 19.9% (inactive) | 70.9% | 90.8% | -5% (inactive) | -1.17% (inactive) | -8.94% (inactive) | -7.48% (inactive) | -6.65% (inactive) | 89.9% (inactive) | 83.3% (inactive) | 0.325% (inactive) | 2.5% (inactive) |
| CCOCCOc1nc2c(c(=O)n(C)c(=O)n2C)n1Cc1ccc(C)cc1 | 83% | 113% (inactive) | 83% (inactive) | 94.5% (inactive) | 90.8% (inactive) | -4.61% (inactive) | 95.4% | 90.8% | 0.27% (inactive) | 4.33% (inactive) | 3.97% (inactive) | -4.73% (inactive) | 0.37% (inactive) | 82.3% (inactive) | 79% (inactive) | 2.64% (inactive) | 2.08% (inactive) |
